PubChem BioAssay (NCATS)
Several values for one entry are separate records, joined by “and”; a condition that tells them apart may be missing. Equal values may be shown once. Results filed as inconclusive are left out. Activity calls are given as the source filed them. Calls come from the whole dose curve; as a rule, active = well fitted curve in the direction sought with a large enough effect; inconclusive = small, poorly fitted or top-dose-only effect, or another doubt; inactive = no such curve, though single readings can be large; an effect the other way counts as inactive or inconclusive.

How the values were obtained:
[1] = target: Cellular tumor antigen p53 (Homo sapiens) (UniProt P04637); assay: Primary qHTS for small molecule compounds that upregulate eGFP-tagged delta133p53alpha (in N-terminal) cells. (AID 2060322); conditions: NCI-H358 eGFP-delta133p53alpha fluorescence, 24 h; activation: active compounds read high;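 note: cells pre-induced with doxycycline then dosed without doxycycline; series mostly up to about 56 µM; 0% = DMSO vehicle and 100% = reference activator; nearly all actives have a fitted effect of over 75% in size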
Chain of Cellular tumor antigen p53 (Homo sapiens) (P04637 whole entry, looked up): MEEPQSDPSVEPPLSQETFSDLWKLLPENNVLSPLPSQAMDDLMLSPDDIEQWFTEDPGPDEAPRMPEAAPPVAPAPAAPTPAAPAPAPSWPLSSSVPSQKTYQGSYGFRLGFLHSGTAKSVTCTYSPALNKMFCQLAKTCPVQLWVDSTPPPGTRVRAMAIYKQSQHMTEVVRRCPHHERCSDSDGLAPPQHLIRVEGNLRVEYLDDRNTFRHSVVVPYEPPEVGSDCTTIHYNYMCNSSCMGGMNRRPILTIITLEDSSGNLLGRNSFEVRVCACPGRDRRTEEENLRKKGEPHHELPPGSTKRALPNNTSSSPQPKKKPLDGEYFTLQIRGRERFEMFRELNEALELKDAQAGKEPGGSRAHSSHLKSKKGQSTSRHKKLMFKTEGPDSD
Method in brief: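 NCI-H358 cells pre-induced 24 h with 10 ng/ml doxycycline for eGFP-delta133p53alpha, plated dox-free and exposed 24 h at 37C to titrated compounds. Fixed, Hoechst-stained; gated GFP peak intensity by laser scanning cytometry, normalized to DMSO (0%) and 57.5 uM 5-azacytidine (100%).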

[2] = target: Aldehyde dehydrogenase, mitochondrial (Homo sapiens) (UniProt P05091); assay: qHTS for Inhibitors of the Aldehyde Dehydrogenase Family (ALDH2) Primary screen (AID 2061308);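 note: plate controls were vehicle for no effect and reference inhibitor for full effect; nearly all actives have a fitted effect of over 55% in size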
[3] = target: Retinaldehyde dehydrogenase 3 (Homo sapiens) (UniProt P47895); assay: qHTS for Inhibitors of the Aldehyde Dehydrogenase Family (ALDH1A3) Primary screen (AID 2061315);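 note: plate controls were DMSO vehicle for no effect and reference inhibitor for full effect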

CC1(C)CC[C@]23CO[C@@]4(CCC5[C@@]6(C)CC[C@H](O[C@@H]7OC[C@H](O[C@@H]8O[C@H](CO)[C@@H](O)[C@H](O)[C@H]8O[C@@H]8OC[C@@H](O)[C@H](O)[C@H]8O)[C@H](O)[C@H]7O)[C@@](C)(CO)C6CC[C@@]5(C)[C@]4(C)CC2=O)[C@@H]3C1 (stereo partly drawn)
inactive: activation [1] 18.3% | Potency [2] | Potency [3]

CN[C@H](C(=O)N[C@H](C(=O)N(C)[C@H](/C=C(\C)C(=O)O)C(C)C)C(C)(C)C)C(C)(C)c1ccccc1
inactive: activation [1] 15.8% | Potency [2] | Potency [3]

C[C@@H]1C[C@H](O[C@@H]2O[C@H](CO[C@@H]3OC[C@](O)(CO)[C@H]3O)[C@@H](O)[C@H](O)[C@H]2O)CC(C)(C)[C@H]1/C=C/[C@@H](C)O
inactive: activation [1] -29.5% | Potency [2] | Potency [3]

C/C=C(/C)C(=O)OC1C(OC(C)=O)C23C(O)OC4(CCC5C6(C)CCC(OC7OC(C(=O)O)C(O)C(OC8OC(CO)C(O)C(O)C8OC8OC(C)C(O)C(O)C8OC8OCC(O)C(O)C8O)C7OC7OC(CO)C(O)C(O)C7O)C(C)(C)C6CCC5(C)C4(C)CC2OC(C)=O)C3CC1(C)C (stereo not drawn)
inactive: activation [1] -7.63% | activity change, negative = inhibition [2] 23.8% [at 11.2 µM] | activity change, negative = inhibition [3] 2.15% [at 11.2 µM]

CC(=O)OC[C@@]12[C@H](O)C[C@]3(C)C(=CCC4[C@@]5(C)CC[C@H](O[C@@H]6O[C@H](C(=O)O)[C@@H](O[C@@H]7O[C@H](CO)[C@@H](O)[C@H](O)[C@H]7O)[C@H](O)[C@H]6O[C@@H]6O[C@H](CO)[C@@H](O)[C@H](O)[C@H]6O)[C@](C)(CO)C5CC[C@]43C)[C@@H]1CC(C)(C)[C@@H](OC(C)=O)[C@@H]2O (stereo partly drawn)
inactive: activation [1] -4.58% | Potency [2] | Potency [3]

CC(C)(C)OC(=O)N1CCC(OCc2nc(-c3ccncc3)no2)CC1
inactive: activation [1] -3.34% | Potency [2] | Potency [3]

CC(C)CCNC(=O)[C@H](CC(C)C)NC(=O)[C@H]1O[C@@H]1C(=O)O
inactive: activation [1] -9% | Potency [2] | Potency [3]

COC(=O)C1=COC(O[C@@H]2O[C@H](COC(=O)/C=C/c3ccc(O)cc3)[C@@H](O)[C@H](O)[C@H]2O)C2C(CO)=CCC12 (stereo partly drawn)
inactive: activation [1] -23.7% | Potency [2] | Potency [3]

COc1cc2ncnc(Nc3ccc(F)c(Cl)c3)c2cc1OCCCN1CCOCC1
inactive: activation [1] -5.67% | Potency [2] | Potency [3]

CC1=C(C(=O)O)/C(=C\CO[C@@H]2O[C@H](CO)[C@@H](O)[C@H](O)[C@H]2O)C(OC(=O)/C=C\c2ccc(O)cc2)C1 (stereo partly drawn)
inactive: activation [1] 8.93% | Potency [2] | Potency [3]

CC(C)=CC/C=C(\C)[C@H]1CC[C@]2(C)[C@@H]1[C@H](O)C[C@@H]1[C@@]3(C)CC[C@H](O)C(C)(C)[C@@H]3[C@@H](O[C@@H]3O[C@H](CO)[C@@H](O)[C@H](O)[C@H]3O)C[C@]12C
inactive: activation [1] 1.67% | Potency [2] | Potency [3]

CC1=C2C(=O)O[C@@H](c3ccoc3)[C@]2(C)CCC1
inactive: activation [1] -11.6% and -7% | Potency [2] | Potency [3]

CC(=O)O[C@@H]1C[C@@]2(C)C(CC[C@]3(C)C2CC=C2C4CC(C)(C)CC[C@]4(C(=O)O)CC[C@]23C)C(C)(C)[C@H]1O (stereo partly drawn)
inactive: activation [1] 13.4% | Potency [2] | Potency [3]

C/C=C/C=C/C(=O)OC1CC/C=C/C(O)C(O)C(CCC)OC1=O (stereo not drawn)
inactive: activation [1] -12.2% | Potency [2] | Potency [3]

C[C@H]1CCN2C[C@]34C[C@@]5(C(=O)Nc6c5ccc5c6OC=CC(C)(C)O5)C(C)(C)C3C[C@]12C(=O)N4C (stereo partly drawn)
inactive: activation [1] 5.34% | Potency [2] | Potency [3]

CC1=CC23[C@H](C=C(C(=O)O)[C@@H]2COC(=O)[C@]3(O)CO)[C@@H]1C (stereo partly drawn)
inactive: activation [1] -6.87% | Potency [2] | Potency [3]

CC(c1c[nH]c2ccccc12)C(O)C(=O)O (stereo not drawn)
inactive: activation [1] -11.5% | Potency [2] | Potency [3]

C/C(=C\CCC(C)C1=CCC2(C)OC3=C(CC12)C(=O)C(O)CC3)CO (stereo not drawn)
inactive: activation [1] 25.2% | Potency [2] | Potency [3]

COc1c2ccoc2cc2oc(CO[C@@H]3O[C@H](CO)[C@@H](O)[C@H](O)[C@H]3O)cc(=O)c12
inactive: activation [1] -23.2% | Potency [2] | Potency [3]

C[C@H](NC(c1cccc(C[P+](=O)O)c1)[C@H](C)O)c1ccc(Cl)c(Cl)c1 (stereo partly drawn)
inactive: activation [1] 9% | Potency [2] | Potency [3]

CC1C2=CC(=O)OC2(O)CC2C1C(OC(=O)c1ccccc1)C(OC(=O)c1ccccc1)C1(O)C2(C)CCC(O)C1(C)C(=O)O (stereo not drawn)
inactive: activation [1] 26.7% | Potency [2] | Potency [3]

CC(O)CO[C@@H]1O[C@H](CO)[C@@H](O)[C@H](O)[C@H]1O (stereo partly drawn)
inactive: activation [1] -4.58% | Potency [2] | Potency [3]

N#Cc1cc(-c2n[nH]c(-c3ccncc3)n2)ccn1
inactive: activation [1] 4.46% | Potency [2] | Potency [3]

CC(=O)OC1CC(C(C)(C)O)OC2CCC3(C)OC4=C(C(=O)C=C5C(C)C(OC(C)=O)C6(C)C(C)OC546)C(O)C3C12C (stereo not drawn)
inactive: activation [1] 2.68% | Potency [2] | Potency [3]

COC(=O)c1ccc(N2CCN(C)CC2)c(NC(=O)c2cccc(OC)c2)c1
inactive: activation [1] 9% | Potency [2] | Potency [3]

CC1=CC(=O)CC(C)(C)C1CCC(C)O[C@@H]1O[C@H](CO)[C@@H](O)[C@H](O)[C@H]1O (stereo partly drawn)
inactive: activation [1] -3.57% | Potency [2] | Potency [3]

CC1OC(OC2C(C)OC(OC3C(OC(=O)/C=C/c4ccc(O)cc4)C(CO)OC(OC4(COC(=O)/C=C/c5ccc(O)cc5)OC(CO)C(O)C4O)C3OC3OCC(O)(CO)C3O)C(O)C2O)C(O)C(O)C1O (stereo not drawn)
inactive: activation [1] 14.5% | Potency [2] | Potency [3]

Nc1ncnc2c([C@@H]3N[C@H](CO)[C@@H](O)[C@H]3O)c[nH]c12
inactive: activation [1] -8.93% | Potency [2] | Potency [3]

CC(=O)OC(C)C(C)(O)C(=O)O[C@@H]1CC[C@]2(C)CC(=O)C(=C(C)C)C[C@H]2[C@]1(C)OC(C)=O (stereo partly drawn)
inactive: activation [1] 2.29% | Potency [2] | Potency [3]

Cc1cnn(-c2ccccc2)c1NC(=O)COCc1ccccc1
inactive: activation [1] 0.333% | Potency [2] | Potency [3]

COc1ccc(C2(O)c3ccccc3NC(=O)C2OC)cc1 (stereo not drawn)
inactive: activation [1] -2.29% | Potency [2] | Potency [3]

CC1=C2C[C@@]3(C)C(CCC[C@@H]3C)C(O)C2(O)OC1=O (stereo partly drawn)
inactive: activation [1] 0% | Potency [2] | Potency [3]

CC1=CC(=O)OC(C)(CC(C)(O)C(=O)O)C1 (stereo not drawn)
inactive: activation [1] -15.3% | Potency [2] | Potency [3]

C=CC(C)(O)CC/C=C(/C)COC(=O)C(C)C1CCC(C)(C=C)O1 (stereo not drawn)
inactive: activation [1] 5.36% | Potency [2] | Potency [3]

CC(C)(C)NC(=O)[C@@H]1CN(Cc2cccnc2)CCN1C[C@@H](O)C[C@@H](Cc1ccccc1)C(=O)N[C@H]1c2ccccc2C[C@H]1O
inactive: activation [1] -2.82% and 2.86% | Potency [2] | Potency [3]

C=C(C(=O)O)C1CCC2(C)CCC(O)C(C)(O)C2C1 (stereo not drawn)
inactive: activation [1] 8.04% | Potency [2] | Potency [3]

C/C=C(/C)C(=O)O[C@@H]1C[C@@H](OC(=O)/C(C)=C\C)[C@@]2(C)C3C(=O)C=C(C)C2C3C1(C)C
inactive: activation [1] -3.57% | Potency [2] | Potency [3]

COC1=CC(=O)O[C@@H](/C=C/c2ccccc2)[C@@H]1O
inactive: activation [1] 9.82% | Potency [2] | Potency [3]

COc1c2c(c(C)c3c1C(=O)OC3)O[C@@]1(C)C[C@@H](OC(C)=O)[C@]34O[C@](OC)(CC[C@]3(C)[C@H]1C2)OC4(C)C
inactive: activation [1] -5.36% | Potency [2] | Potency [3]

OCc1ccc(O[C@@H]2O[C@H](CO)[C@@H](O)[C@H](O)[C@H]2O)cc1
inactive: activation [1] 2.68% | Potency [2] | Potency [3]

Cc1ccc(Cc2c(C)nc3nc(SCC(=O)NCCN4CCNCC4)nn3c2C)cc1
inactive: activation [1] -9.67% | Potency [2] | Potency [3]

CC(=O)C1=C(C)N(c2cccc(C(F)(F)F)c2)C(=O)N[C@H]1c1ccc(C#N)nc1
inactive: activation [1] -3.67% | Potency [2] | Potency [3]

CC1OC(OC2C(OC3C(O[C@H]4CC[C@@]5(C)C(CC[C@]6(C)C5C(=O)CC5=C7CC(C)(C)CC(O)[C@]7(C)CC[C@]56C)C4(C)C)OC(C(=O)O)C(O)C3O)OCC(O)C2O)C(O)C(O)C1O (stereo partly drawn)
inactive: activation [1] -11.5% | Potency [2] | Potency [3]

C/C(=C/CO)CC[C@@H]1[C@@](C)(O)CCC2C(C)(C)CCC[C@]21C (stereo partly drawn)
inactive: activation [1] -7.14% | Potency [2] | Potency [3]

CC1(C)CC2=C3C=CC4C5(C)CCC(O)C(C)(C)C5CCC4(C)C3(C)CCC2(C)C(O)C1 (stereo not drawn)
inactive: activation [1] -8.04% | Potency [2] | Potency [3]

COc1cc(/C=C/CO)ccc1O[C@@H]1O[C@H](CO)[C@@H](O)[C@H](O)[C@H]1O
inactive: activation [1] -6.25% | Potency [2] | Potency [3]

CC1(CO)CC2C(O)C3=C(CC(C)(O)C2C1)C(=O)OC3 (stereo not drawn)
inactive: activation [1] -12.2% | Potency [2] | Potency [3]

CC1(C)CCC2(C(=O)OC3OC(CO)C(O)C(O)C3O)CCC3(C)C(=CCC4C5(C)CCC(OC6OC(C(=O)O)C(OC7OC(CO)C(O)C(O)C7O)C(OC7OC(CO)C(O)C(O)C7O)C6O)C(C)(C)C5CCC43C)C2C1 (stereo not drawn)
inactive: activation [1] -5.34% | Potency [2] | Potency [3]

COc1cc(O)c2c(c1)C1=CC(O)C(O)CC1(C)OC2=O (stereo not drawn)
inactive: activation [1] 2.29% | Potency [2] | Potency [3]

CC(C)c1ccc2c(c1)C(O)CC1C(C)(CO)CCCC21C (stereo not drawn)
inactive: activation [1] -12.5% | Potency [2] | Potency [3]

CC(=O)OC(C)(C)/C=C/C(=O)[C@](C)(O)[C@H]1C(O)C[C@@]2(C)[C@@H]3CC=C4[C@@H](C=C(O[C@@H]5O[C@H](CO)[C@@H](O)[C@H](O)[C@H]5O)C(=O)C4(C)C)[C@]3(C)C(=O)C[C@]12C (stereo partly drawn)
inactive: activation [1] 22.3% | Potency [2] | Potency [3]
